Assay results taken from PubChem BioAssay AID1159580 (chemical genetic matrix, 2015).
About 2,000 (36%) of roughly 5,500 compounds were called active. About 18% were inconclusive and are not listed. No stated cut-off is given here; in the data, active means normalized growth mostly below about 0.91 (no sharp cut-off); inconclusive means no clear call, values can overlap the other calls; inactive means mostly above about 0.92. Some of the results follow.

Assay: chemical genetic growth profiling, strain panel (AID 1159580);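 further: tested at 20 µM; growth read once vehicle control cultures reached saturation at 30 °C; 1 = growth at the plate median or of vehicle wells; lower values mean less growth of the strain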
Conditions: growth OD

Measured: normalized growth

O=c1c(O)c(-c2ccc(O)c(O)c2)oc2cc(O)ccc12
active: S. cerevisiae deletion strains, locus YKL190W, strain CNB1, hits give low values 0.881 | S. cerevisiae deletion strains, locus YKR001C, strain vps1, hits give low values 0.857 | S. cerevisiae deletion strains, locus YLR113W, strain HOG1, hits give low values 0.571 | S. cerevisiae deletion strains, locus YLR268W, strain sec22, hits give low values 0.854 | S. cerevisiae deletion strains, locus YLR330W, strain CHS5, hits give low values 0.908 | S. cerevisiae deletion strains, locus YLR342W, strain FKS1 (second series), hits give low values 0.753 | S. cerevisiae deletion strains, locus YLR371W, strain rom2, hits give low values 0.882 | S. cerevisiae deletion strains, locus YLR418C, strain cdc73, hits give low values 0.565 | S. cerevisiae deletion strains, locus YMR223W, strain ubp8, hits give low values 0.893 | S. cerevisiae deletion strains, locus YNL153C, strain GIM3, hits give low values 0.806 | S. cerevisiae deletion strains, locus YNL183C, strain NPR1, hits give low values 0.357 | S. cerevisiae deletion strains, locus YNL233W, strain BNI4, hits give low values 0.795 | S. cerevisiae deletion strains, locus YNL307C, strain MCK1, hits give low values 0.779 | S. cerevisiae deletion strains, locus YNL322C, strain KRE1, hits give low values 0.918 | S. cerevisiae deletion strains, locus YOL006C, strain TOP1, hits give low values 0.52 | S. cerevisiae deletion strains, locus YOR231W, strain MKK1, hits give low values 0.54 | S. cerevisiae deletion strains, locus YPL256C, strain CLN2, hits give low values 0.421 | S. cerevisiae deletion strains, strain wtn01, hits give low values 0.86 | S. cerevisiae strains, strain wild type, hits give low values 0.815
inactive: S. cerevisiae deletion strains, locus YKL009W, strain mrt4, hits give low values 1.03 | S. cerevisiae deletion strains, locus YKL068W, hits give low values 0.99 | S. cerevisiae deletion strains, locus YKL085W, strain MDH1 (second series), hits give low values 1 | S. cerevisiae deletion strains, locus YKL085W, strain MDH1, hits give low values 1 | S. cerevisiae deletion strains, locus YKL160W, strain elf1, hits give low values 0.982 | S. cerevisiae deletion strains, locus YKR026C, strain gcn3, hits give low values 1 | S. cerevisiae deletion strains, locus YKR091W, strain srl3, hits give low values 1 | S. cerevisiae deletion strains, locus YLL001W, strain dnm1, hits give low values 0.994 | S. cerevisiae deletion strains, locus YLL026W, hits give low values 0.995 | S. cerevisiae deletion strains, locus YLL041C, strain sdh2, hits give low values 0.996 | S. cerevisiae deletion strains, locus YLR027C, strain aat2, hits give low values 0.968 | S. cerevisiae deletion strains, locus YLR039C, strain RIC1, hits give low values 0.848 | S. cerevisiae deletion strains, locus YLR058C, strain SHM2, hits give low values 0.978 | S. cerevisiae deletion strains, locus YLR102C, strain apc9, hits give low values 1.01 | S. cerevisiae deletion strains, locus YLR221C, strain rsa3, hits give low values 0.95 | S. cerevisiae deletion strains, locus YLR258W, strain gsy2, hits give low values 1 | S. cerevisiae deletion strains, locus YLR262C, strain YPT6 (second series), hits give low values 0.981 | S. cerevisiae deletion strains, locus YLR262C, strain YPT6, hits give low values 0.877 | S. cerevisiae deletion strains, locus YLR320W, strain mms22, hits give low values 0.942 | S. cerevisiae deletion strains, locus YLR342W, strain FKS1, hits give low values 0.978 | S. cerevisiae deletion strains, locus YLR357W, strain rsc2, hits give low values 0.922 | S. cerevisiae deletion strains, locus YLR370C, strain arc18, hits give low values 0.978 | S. cerevisiae deletion strains, locus YLR384C, strain iki3, hits give low values 0.98 | S. cerevisiae deletion strains, locus YML016C, strain PPZ1, hits give low values 0.974 | S. cerevisiae deletion strains, locus YML032C, strain rad52, hits give low values 0.962 | S. cerevisiae deletion strains, locus YML120C, strain ndi1, hits give low values 1.01 | S. cerevisiae deletion strains, locus YML124C, strain tub3, hits give low values 1 | S. cerevisiae deletion strains, locus YMR058W, strain fet3, hits give low values 0.944 | S. cerevisiae deletion strains, locus YMR078C, strain ctf18, hits give low values 0.997 | S. cerevisiae deletion strains, locus YMR125W, strain sto1, hits give low values 1.02 | S. cerevisiae deletion strains, locus YMR129W, hits give low values 0.986 | S. cerevisiae deletion strains, locus YMR205C, strain PFK2, hits give low values 0.994 | S. cerevisiae deletion strains, locus YMR231W, strain pep5, hits give low values 0.987 | S. cerevisiae deletion strains, locus YMR263W, strain SAP30, hits give low values 0.892 | S. cerevisiae deletion strains, locus YMR307W, strain GAS1, hits give low values 0.675 | S. cerevisiae deletion strains, locus YNL067W, strain RPL9B, hits give low values 0.901 | S. cerevisiae deletion strains, locus YNL071W, strain lat1, hits give low values 0.945 | S. cerevisiae deletion strains, locus YNL128W, strain TEP1, hits give low values 0.864 | S. cerevisiae deletion strains, locus YNL209W, strain ssb2, hits give low values 0.949 | S. cerevisiae deletion strains, locus YNL248C, strain rpa49, hits give low values 0.995 | S. cerevisiae deletion strains, locus YNL250W, strain rad50, hits give low values 0.942 | S. cerevisiae deletion strains, locus YNL271C, strain bni1, hits give low values 0.978 | S. cerevisiae deletion strains, locus YNL298W, strain CLA4, hits give low values 0.965 | S. cerevisiae deletion strains, locus YNL322C, strain KRE1 (second series), hits give low values 1 | S. cerevisiae deletion strains, locus YNR049C, strain mso1, hits give low values 0.997 | S. cerevisiae deletion strains, locus YNR052C, strain pop2, hits give low values 1 | S. cerevisiae deletion strains, locus YOL012C, strain htz1 0.318 | S. cerevisiae deletion strains, locus YOL147C, strain pex11, hits give low values 1 | S. cerevisiae deletion strains, locus YOR001W, strain rrp6, hits give low values 0.935 | S. cerevisiae deletion strains, locus YOR061W, strain CKA2, hits give low values 0.955 | S. cerevisiae deletion strains, locus YOR069W, strain VPS5, hits give low values 0.997 | S. cerevisiae deletion strains, locus YOR070C, strain gyp1, hits give low values 0.968 | S. cerevisiae deletion strains, locus YOR080W, strain dia2, hits give low values 0.984 | S. cerevisiae deletion strains, locus YOR083W, strain WHI5, hits give low values 0.984 | S. cerevisiae deletion strains, locus YOR106W, strain vam3, hits give low values 0.984 | S. cerevisiae deletion strains, locus YOR136W, strain idh2, hits give low values 0.976 | S. cerevisiae deletion strains, locus YOR144C, strain elg1, hits give low values 1.01 | S. cerevisiae deletion strains, locus YOR184W, strain ser1, hits give low values 0.883 | S. cerevisiae deletion strains, locus YOR265W, strain rbl2, hits give low values 1.02 | S. cerevisiae deletion strains, locus YOR270C, strain vph1, hits give low values 1.02 | S. cerevisiae deletion strains, locus YOR290C, strain snf2, hits give low values 0.997 | S. cerevisiae deletion strains, locus YOR316C, strain cot1, hits give low values 1.01 | S. cerevisiae deletion strains, locus YPL051W, strain arl3, hits give low values 0.962 | S. cerevisiae deletion strains, locus YPL055C, strain LGE1, hits give low values 0.784 | S. cerevisiae deletion strains, locus YPL078C, strain atp4, hits give low values 1.01 | S. cerevisiae deletion strains, locus YPL106C, strain sse1, hits give low values 0.971 | S. cerevisiae deletion strains, locus YPL240C, strain hsp82, hits give low values 0.998 | S. cerevisiae deletion strains, locus YPL241C, strain CIN2, hits give low values 0.981 | S. cerevisiae deletion strains, locus YPR119W, strain clb2, hits give low values 1.01 | S. cerevisiae deletion strains, locus YPR141C, strain kar3, hits give low values 0.978 | S. cerevisiae deletion strains, locus YPR163C, strain tif3, hits give low values 0.956 | S. cerevisiae deletion strains, locus YPR167C, strain met16, hits give low values 1.01
